This passage reports binding signal results from article PMC7819943, “Rice protein-binding microarrays: a tool to detect cis-acting elements near promoter regions in rice”.

In all, about 68,000 sequences were measured (“fluorescence intensity (a.u.)”: median about 9,100, highest 2% from about 16,000 on). Many of the other results were omitted from the sample, so the highest values are more common in it than they were.

OsWRKY34, sequence (Q0JBA9 entry or part of it): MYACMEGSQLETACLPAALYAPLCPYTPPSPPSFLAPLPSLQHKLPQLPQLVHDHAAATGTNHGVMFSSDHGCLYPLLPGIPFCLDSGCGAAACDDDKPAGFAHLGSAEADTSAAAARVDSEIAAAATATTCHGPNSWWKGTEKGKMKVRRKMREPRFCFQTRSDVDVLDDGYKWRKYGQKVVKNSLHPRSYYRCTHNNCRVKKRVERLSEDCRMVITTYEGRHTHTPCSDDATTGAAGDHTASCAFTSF

For this test, the target named is OsWRKY34 (Oryza sativa, UniProt Q0JBA9 1-250). Kind of test: protein-binding microarray (RPBM); PBS, 2% BSA, 51.3 ng/ul salmon testes DNA, 50 uM zinc acetate, 200 nM TF, 25 C, 1 h; high values mean tight binding. Particulars: protein: recombinant; tags: N-terminal polyhistidine and DsRed monomer fusion (pET32a); label: CyDye5-dUTP incorporated in the synthesized complementary strand; 3' TTTTT single-stranded linker to array surface; dsDNA, one strand shown. A digest of the protocol:
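Binding signal is defined as the fluorescence intensity of each feature in arbitrary units, read on an Axon 4000B scanner. Transcription factors with N-terminal polyhistidine and DsRed fusions came from E. coli BL21-CodonPlus and were purified on Ni–NTA. They were incubated at 200 nM for 1 h at 25 °C on a custom Agilent array that had been made double-stranded with Cy5-dUTP, with 50 µM zinc acetate present, and the array was washed.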
For the sequence “GGGAGATTTGTTGCAACGGAGGGCATTGAGTGGTGGGGACCGGAGTCACCTAGTGCAG”, the binding signal was 8570 fluorescence intensity (a.u.). For “TTAGGGGTAGGCTAGAGATTGATTGGGGCTTATATGATAACGGAGTCACCTAGTGCAG” the value was 19700 fluorescence intensity (a.u.); for “AATCGCCGTTCTAGCTTTTTGGTCTTGGTCTTTTTTTATCCGGAGTCACCTAGTGCAG”, 21400 fluorescence intensity (a.u.); for “TTCCTGGTTGCTTCTTTTGCAGTTTTTTTTTTCCCTTCCTCGGAGTCACCTAGTGCAG”, 10100 fluorescence intensity (a.u.). For “GGCCCTGAGCTCTCTCTTGCTGCTTCTTTTAATGGGTTTTCGGAGTCACCTAGTGCAG” the value was 9680 fluorescence intensity (a.u.). The value for “ATTTTGGTCAAATTTAAACTAATCTAAGTTTGACTAATTTCGGAGTCACCTAGTGCAG” was 8610 fluorescence intensity (a.u.); that for “TTCATCGTAAACGTTACTTCTCGTTATAAATTGATTTTTTCGGAGTCACCTAGTGCAG” was 10100 fluorescence intensity (a.u.). For “CGGAGAGGGAGGGGAGCTAGGGTTTTTCGGGGCGGGGATGCGGAGTCACCTAGTGCAG”, the binding signal is 27600 fluorescence intensity (a.u.). For “CTCTCTTCTTCTTCCTCGCTTTGCTTGGGTTGGGTTGGAGCGGAGTCACCTAGTGCAG” the value was 14800 fluorescence intensity (a.u.). For the sequence “CTATATATAAACGAGCACATCTCGTCGTCCCTCGCCATTCCGGAGTCACCTAGTGCAG”, the binding signal was 10400 fluorescence intensity (a.u.). The value for “TTCAGTTTTCACTTCATTATTTTGCCGTTTCTCTTTGACCCGGAGTCACCTAGTGCAG” was 12300 fluorescence intensity (a.u.); that for “GGCGGGAGGCGCGGGCGGCGAGGTGCTCCTCTTCTCTCTCCGGAGTCACCTAGTGCAG” was 9060 fluorescence intensity (a.u.). The value for “CTCGCTTCTTCTTCCTTCTTTCCGTCCTCGCCGCCCCGCGCGGAGTCACCTAGTGCAG” was 8470 fluorescence intensity (a.u.). With “GCTCCGTCTTCCTGCTCCAGCCGCTCGCCATAGCCCACTGCGGAGTCACCTAGTGCAG”, the binding signal was 11100 fluorescence intensity (a.u.). Take “CCACGTAGGCGCCACGTCAGCCAAAACCGCTCTTAAAACCCGGAGTCACCTAGTGCAG”: the binding signal was 8110 fluorescence intensity (a.u.). For “CTTGGCTTGGTTTGGTTTGGTGTTTGATCACGCGGTGGTGCGGAGTCACCTAGTGCAG” the value was 20800 fluorescence intensity (a.u.); for “AGAATTACTGCTGCTTTATTTACTTTTCTTCCATTGGTTTCGGAGTCACCTAGTGCAG”, 13000 fluorescence intensity (a.u.). For “TGCTAAACCTGTGGTGTTAAATCTGGCTGGTTGCCTGTCTCGGAGTCACCTAGTGCAG” the value was 9280 fluorescence intensity (a.u.). For “TTTTTACACGCGTTTTTTTTACATTGTCGTTTTTTTTTTGCGGAGTCACCTAGTGCAG” the value was 13500 fluorescence intensity (a.u.).

For “GCGGATGGAATGGCAAGGGAGGAAACTGGTGGGGTGGGAGCGGAGTCACCTAGTGCAG”, the binding signal was 8960 fluorescence intensity (a.u.). The value for “ACTCTCTCTCTCTCTCTGCTTCTTCTTGTGTTGTGCTTGTCGGAGTCACCTAGTGCAG” was 9800 fluorescence intensity (a.u.). The value for “ACTTTTCTACACACATAAACTTCTAACTTTTTCATCACATCGGAGTCACCTAGTGCAG” was 13400 fluorescence intensity (a.u.); that for “ATGGTGGGCTTGTATTGTCCTGCAGTCCTGCTTGTTTTACCGGAGTCACCTAGTGCAG” was 10700 fluorescence intensity (a.u.); that for “ATTTGACGCCGTTACTTTTTTTAAAAATGTTTGGCCGTTCCGGAGTCACCTAGTGCAG” was 8270 fluorescence intensity (a.u.). The value for “CACCCTCGTTTCCACCCGCGCCCGCGCGCCGCGCGCCACTCGGAGTCACCTAGTGCAG” was 10800 fluorescence intensity (a.u.). With “AACGGTCAAACATGTGCTAAAAAGTCAACGGTGTCAAATACGGAGTCACCTAGTGCAG”, the binding signal is 18600 fluorescence intensity (a.u.). For “GAAAGATGATTTGGCAAGTAAATAAATAAGAAAAGAGAAGCGGAGTCACCTAGTGCAG” the value was 62600 fluorescence intensity (a.u.); for “AGGCAACACATACAATGTATCACCTCTAACACACAAATACCGGAGTCACCTAGTGCAG”, 8410 fluorescence intensity (a.u.); for “GTTGTTCTTGGCGGCTAGGTCGTGGGGTTTTCTTGTTTCGCGGAGTCACCTAGTGCAG”, 22800 fluorescence intensity (a.u.).

In the case of “ACCACCCTACCTAGCTTAGAATATTTACCATGCATTCTCTCGGAGTCACCTAGTGCAG”, the binding signal was 11100 fluorescence intensity (a.u.).

As to “TCATGATGAATCGGGGTGGTGGAGGTTTGCTTGTTATGGTCGGAGTCACCTAGTGCAG”, the binding signal is 11000 fluorescence intensity (a.u.). For “AGGGTTTTTTTTGTCACTTTCGTTGTCAGTTTCTTTTTTCCGGAGTCACCTAGTGCAG” the value was 14100 fluorescence intensity (a.u.); for “CCGGTCCTTCACCCACTTCAGCTTCACGTTCACCAGCGTCCGGAGTCACCTAGTGCAG”, 10200 fluorescence intensity (a.u.); for “TCTTTTTGTTTGACTTTTTTAAAACCACAGGTCACCCTTACGGAGTCACCTAGTGCAG”, 14800 fluorescence intensity (a.u.). The value for “CTTTTGACTGCCACAGTGTGTTAGGTATATGTTTGTTTCACGGAGTCACCTAGTGCAG” was 11700 fluorescence intensity (a.u.); that for “CCTCGTACGTGTTGGTGTTGCCAAGCCCAAGCCAGTAGTACGGAGTCACCTAGTGCAG” was 8990 fluorescence intensity (a.u.); that for “GCGGTGATGACAGACGGGAGAGGGAGGGTTTTTTTTGTTACGGAGTCACCTAGTGCAG” was 18200 fluorescence intensity (a.u.). For “TCTTTCTCTCTCTTGCTGCCGTTGAGGGATTTGGGGTGAACGGAGTCACCTAGTGCAG” the value was 10000 fluorescence intensity (a.u.); for “GCATCCTTTTCATTGGCCTTTGCGTGTAATTTGGGGCATGCGGAGTCACCTAGTGCAG”, 9230 fluorescence intensity (a.u.).

Regarding “ATACTGTCATAGGATCTCGAGTACACCTGTTTTACAAGTTCGGAGTCACCTAGTGCAG”, the binding signal was 8860 fluorescence intensity (a.u.). The value for “AAATGTTTGACGCCGTTGACTTTTTTAAACATGTTTGACCCGGAGTCACCTAGTGCAG” was 33600 fluorescence intensity (a.u.). Regarding “TGGTTTGGTTTGCTTCTTCTCTGCTTCAACGGTTGGTCGACGGAGTCACCTAGTGCAG”, the binding signal is 16900 fluorescence intensity (a.u.). The value for “CTCGCCGCCGTTCGTCTCCGCCGCCACCGCCGCCGCCATGCGGAGTCACCTAGTGCAG” was 11300 fluorescence intensity (a.u.).
